Screens as filed in PubChem.
AMA1-RON2 inh – AMA1-RON2 (P. falciparum) interaction inhibition. AlphaScreen AMA1-biotinylated RON2 peptide binding. Potency, µM (titrated, usually from 58.2 µM), actives largely listed as inhibitors. 0.2% of 360,000 active. AID 720542; also: nearly all actives have a fitted effect of over 45% in size
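AMA1 (3D7) with his tag at 25 nM final met compounds first, then biotinylated RON2 peptide at 25 nM; detection used donor plus acceptor beads, 10 µg/mL apiece, read by AlphaScreen after 30 min at room temperature.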
HCV inh – HCV inhibition. Huh7.5.1 HCVcc-Cre infection, luciferase reporter, 44 h. Potency, µM (highest dose often 41.8 µM), hits mostly inhibitors. 3.4% of 340,000 active
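Seed cells (1,000/well) for 4 h; treat with compound and infect with HCVcc-Cre, moi about 0.5. Incubate 44 h, then detect luciferase activity.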
Pf growth 96h – P. falciparum growth inhibition at 96 hours; Potency, µM (series often up to 28.7 µM), usual class: inhibitors; 6.9% of 320,000 active; P. falciparum luciferase reporter growth, 96 h
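Parasite growth measured via integrated firefly luciferase reporter in P. falciparum. Infected erythrocytes at 2% hematocrit, 0.05% parasitemia final were treated 96 hours at 37 C under 5% CO2, and luminescence was read.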
AmpC inh no detg – inhibitors of E. coli AmpC beta-lactamase without detergent | 0.52% of 330,000 active | AmpC nitrocefin hydrolysis, absorbance 480 nm, 0.0001% Triton | P00811 | Potency, µM (series often up to 57.1 µM), actives largely listed as inhibitors; also: nearly all actives have a fitted effect of over 20% in size
Target sequence (P00811 whole entry, looked up): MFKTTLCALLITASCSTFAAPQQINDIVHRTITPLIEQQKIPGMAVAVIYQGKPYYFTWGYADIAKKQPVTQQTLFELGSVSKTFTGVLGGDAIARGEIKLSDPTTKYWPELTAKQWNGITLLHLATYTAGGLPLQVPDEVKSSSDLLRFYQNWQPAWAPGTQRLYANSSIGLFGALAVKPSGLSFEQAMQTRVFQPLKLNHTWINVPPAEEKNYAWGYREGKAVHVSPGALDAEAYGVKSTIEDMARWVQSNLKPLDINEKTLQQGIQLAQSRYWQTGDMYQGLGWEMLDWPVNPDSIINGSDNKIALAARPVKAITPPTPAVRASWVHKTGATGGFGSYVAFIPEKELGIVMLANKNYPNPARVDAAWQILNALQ
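AmpC (5.3 nM in the dispensed reagent) in 20 mM phosphate pH 7.0 with 0.01% (detergent screen) or 0.0001% Triton X-100 was preincubated with compounds for 15 min at room temperature. Nitrocefin was then added from an 800 uM solution, and hydrolysis was followed at 480 nm.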
AmpC detergent – inhibitors of E. coli AmpC beta-lactamase with detergent | P00811 | AmpC hydrolysis of nitrocefin, absorbance 480 nm, 0.01% Triton | Potency, µM (highest dose often 114 µM), hits mostly inhibitors | 0.041% of 370,000 active | AID 485294; also: nearly all actives have a fitted effect of over 25% in size
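20 mM phosphate pH 7.0 + 0.01% (detergent screen) or 0.0001% Triton X-100; 5.3 nM AmpC reagent; cpd preinc 15 min RT; nitrocefin (800 uM stock) to start; A480 q20 s × 4 min; Activity was normalised to no-enzyme and no-compound control wells.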
Pf growth 48h – inhibits P. falciparum growth in the first generation, 48 h. P. falciparum luciferase growth in erythrocytes, 48 h. AID 504832. 5.9% of 310,000 active. Potency, µM (series often up to 28.7 µM), hits mostly inhibitors
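Read-out is firefly luciferase luminescence from an integrated reporter in P. falciparum, so falling signal marks reduced parasite growth. Infected erythrocytes were at 2% hematocrit and 0.1% parasitemia (final) in Albumax-supplemented RPMI 1640.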
Numbers stand for hits; ! = not active in a repeat; [ ] = another dose, or the depositor's remark. Only some compounds are listed: those with a hit (about 11% of all), similar ones and a draw of the others. Calls follow the shape of the dose curve; as a rule, active = well fitted curve in the direction sought with a large enough effect; inconclusive = small, poorly fitted or top-dose-only effect, or another doubt; inactive = no such curve, though single readings can be large; an effect the other way counts as inactive or inconclusive.

CCCNC(=O)c1ccc(COc2ccc(Cl)cc2)o1 was read as AMA1-RON2 inh inactive, HCV inh inactive, Pf growth 96h inconclusive, AmpC inh no detg inactive, AmpC detergent inactive and Pf growth 48h inactive.
Screening CCCn1nc(NC(=O)COC)c2cc3cccc(C)c3nc21 returned AMA1-RON2 inh inactive, HCV inh 11µM, Pf growth 96h inactive, AmpC inh no detg inactive, AmpC detergent inactive and Pf growth 48h inactive.
For Cc1nc(CS(=O)(=O)c2ccccc2)cc(Sc2ccc(Cl)cc2)n1 the results were AMA1-RON2 inh inactive, HCV inh inactive, Pf growth 96h inconclusive, AmpC inh no detg 4µM, AmpC detergent inactive and Pf growth 48h inconclusive.
CCCNC(=O)CN1C(=O)CSc2ccc(S(=O)(=O)N3CCC(C)CC3)cc21 was read as AmpC detergent inactive.
O=C(COc1ccc(F)cc1Cl)Nc1ccc(N2CCOCC2)cc1N1CCOCC1 was read as AMA1-RON2 inh inactive, HCV inh 22.4µM, Pf growth 96h inconclusive, AmpC inh no detg inactive, AmpC detergent inconclusive and Pf growth 48h 9.28µM.
For CCn1ncc(CN2CCCC(C(=O)Nc3cccc(-c4cc5ccccc5[nH]4)c3)C2)c1C (centres undefined) the results were AMA1-RON2 inh inactive, HCV inh inconclusive, Pf growth 96h inactive, AmpC inh no detg inactive, AmpC detergent inactive and Pf growth 48h 4.1µM.
O=C(Nc1cccc(C(F)(F)F)c1)c1csc(-c2ccncc2)n1 was read as AMA1-RON2 inh inactive, HCV inh inactive, Pf growth 96h inconclusive, AmpC inh no detg inactive, AmpC detergent inactive and Pf growth 48h inconclusive.
Nc1ccc(Nc2nc3ccccc3[nH]2)cc1 was read as AMA1-RON2 inh inactive, HCV inh inactive, Pf growth 96h inactive, AmpC inh no detg inactive, AmpC detergent inactive and Pf growth 48h inconclusive.
COC(=O)NC(NC(=S)Nc1ccccc1OC)C(Cl)(Cl)Cl (centres undefined) was read as AMA1-RON2 inh inactive, HCV inh inactive, Pf growth 96h inconclusive, AmpC inh no detg inactive, AmpC detergent inactive and Pf growth 48h inconclusive.
`COc1ccc(NC(=O)C2CCCN(S(=O)(=O)c3ccc4c(c3)CCCN4C(C)=O)C2)cc1Cl` (centres undefined) gave AMA1-RON2 inh inactive, HCV inh 2.5µM, Pf growth 96h inactive, AmpC inh no detg inactive, AmpC detergent inactive and Pf growth 48h inconclusive.
`C#Cc1ccc([C@@H]2C=C(C(=O)OCC=C)O[C@H](OCC)[C@H]2CCCO)cc1` gave AMA1-RON2 inh inactive, HCV inh inactive, Pf growth 96h 2.33µM, AmpC inh no detg inactive, AmpC detergent inactive and Pf growth 48h inconclusive.
`O=C(CCN1C(=O)c2ccccc2S1(=O)=O)NCc1ccco1` gave AMA1-RON2 inh inactive, HCV inh inactive, Pf growth 96h 12µM, AmpC inh no detg inactive, AmpC detergent inactive and Pf growth 48h inactive.
Screening Cc1ccc(-c2nn(-c3ccccc3)cc2C(=O)N2CCN(c3ccccn3)CC2)cc1 returned AMA1-RON2 inh inconclusive, HCV inh 11µM, Pf growth 96h inconclusive, AmpC inh no detg inactive, AmpC detergent inactive and Pf growth 48h inconclusive.
For O=C(CCc1cn(Cc2ccc(F)cc2)c2ccccc12)NCCc1ccc(Cl)cc1 the results were AmpC detergent inactive.
COc1ccc(CN2CCN(c3ccccc3)CC2)c(C)c1C was read as AMA1-RON2 inh inactive, HCV inh inactive, Pf growth 96h inactive, AmpC inh no detg inactive and AmpC detergent inactive.
O=C(NC(=S)Nc1ccccc1)c1cc(-c2ccccc2)nc2ccccc12 was read as AMA1-RON2 inh inactive, HCV inh inconclusive, Pf growth 96h 10µM, AmpC inh no detg inactive, AmpC detergent inactive and Pf growth 48h inconclusive.
For Cc1cc(=O)oc2cc(NC(=O)c3cc([N+](=O)[O-])ccc3N3CCOCC3)ccc12 the results were AMA1-RON2 inh inactive, HCV inh 10µM, Pf growth 96h inconclusive, AmpC inh no detg inactive, AmpC detergent inactive and Pf growth 48h inactive.
CCOC(=O)c1cnc2c(ccc3ccccc32)c1Nc1ccc(N(C)C)cc1 was read as AmpC detergent inactive.
For COc1ccc(-c2cc(C(F)(F)F)nc(SCC(=O)Nc3ccc(C(C)=O)cc3)n2)cc1 the results were AmpC detergent inactive.
Screening COc1ccccc1N1CCN(/N=C/C=C\c2ccccc2[N+](=O)[O-])CC1 returned AMA1-RON2 inh 20µM, HCV inh inconclusive, Pf growth 96h inconclusive, AmpC inh no detg inactive, AmpC detergent inactive and Pf growth 48h inactive.
`Cc1cc(C)c(C#N)c(Oc2ccc(F)cc2)n1` gave AMA1-RON2 inh inactive, HCV inh inactive, Pf growth 96h inactive, AmpC inh no detg inactive, AmpC detergent inactive and Pf growth 48h inconclusive.
Screening COc1ccc(NS(=O)(=O)c2cccc(C(=O)NNC(=O)c3cc(C)oc3C)c2)cc1 returned AMA1-RON2 inh inactive, HCV inh inactive, Pf growth 96h inactive, AmpC inh no detg inactive, AmpC detergent inconclusive and Pf growth 48h inactive.
`CCOC(=O)c1ccc(NC(=O)c2ccc(C)c(S(=O)(=O)N3CCOCC3)c2)cc1` gave AMA1-RON2 inh inactive, HCV inh 5µM, Pf growth 96h inactive, AmpC inh no detg inactive and AmpC detergent inactive.
COc1cc(OC)cc(C(=O)Nc2ccc(N3CCOCC3)cc2N2CCOCC2)c1 was read as AMA1-RON2 inh inactive, HCV inh inconclusive, Pf growth 96h 13.1µM, AmpC inh no detg inactive, AmpC detergent inactive and Pf growth 48h inconclusive.
Screening O=C(NCC(c1ccco1)N1CCc2ccccc21)C(=O)Nc1ccc(F)cc1F (centres undefined) returned AMA1-RON2 inh inactive, HCV inh inconclusive, Pf growth 96h inconclusive, AmpC inh no detg inactive, AmpC detergent inactive and Pf growth 48h inconclusive.
For COc1ccc(N2CC(NC(=O)Cc3cccs3)CC2=O)cc1 (centres undefined) the results were AmpC detergent inactive.
Cc1ccc(S(=O)(=O)NCCc2nnc3ccc(SCC(=O)Nc4c(C)cc(C)cc4C)nn23)cc1 was read as AmpC detergent inactive.
`CCN(Cc1ccccc1)C(=O)COc1ccccc1` gave AMA1-RON2 inh inconclusive, HCV inh inactive, Pf growth 96h 8.3µM, AmpC inh no detg inactive, AmpC detergent inactive and Pf growth 48h inactive.
COc1ccc(S(=O)(=O)NCCc2sc(-c3cccc(C)c3)nc2C)cc1 was read as AmpC detergent inactive.
`O=C(NCCNc1ccc([N+](=O)[O-])cc1C(F)(F)F)c1ccccc1` gave AMA1-RON2 inh inactive, HCV inh inactive, Pf growth 96h 13µM, AmpC inh no detg inactive, AmpC detergent inactive and Pf growth 48h inconclusive.
Screening CCS(=O)(=O)c1nc(S(=O)(=O)c2ccc(C)cc2)c(N2CC(C)OC(C)C2)s1 (centres undefined) returned AMA1-RON2 inh inactive, HCV inh inactive, Pf growth 96h 14.7µM, AmpC inh no detg inactive, AmpC detergent inactive and Pf growth 48h inactive.
`CCc1ccc(OC(C)C(=O)Nc2c(C(=O)c3ccccc3)oc3ccccc23)cc1` (centres undefined) gave AmpC detergent inactive.
